Assay results taken from PubChem BioAssay (NCATS).

Target: Glucocorticoid receptor (Homo sapiens) (UniProt P04150)
Test: GR-GFP Redistribution (AID 450)
Details: U2OS GR-GFP nuclear translocation, laser cytometry, 2 h; series mostly up to 20.6 µM;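 active means compounds whose dose series gives a full or clear partial fitted curve of increased nuclear translocation; inconclusive means weak partial curve or effect only at the top dose; inactive means no dose-dependent translocation response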
Potency means the concentration at half of the fitted maximal effect.

Sequence of Glucocorticoid receptor (Homo sapiens) (P04150 whole entry, looked up): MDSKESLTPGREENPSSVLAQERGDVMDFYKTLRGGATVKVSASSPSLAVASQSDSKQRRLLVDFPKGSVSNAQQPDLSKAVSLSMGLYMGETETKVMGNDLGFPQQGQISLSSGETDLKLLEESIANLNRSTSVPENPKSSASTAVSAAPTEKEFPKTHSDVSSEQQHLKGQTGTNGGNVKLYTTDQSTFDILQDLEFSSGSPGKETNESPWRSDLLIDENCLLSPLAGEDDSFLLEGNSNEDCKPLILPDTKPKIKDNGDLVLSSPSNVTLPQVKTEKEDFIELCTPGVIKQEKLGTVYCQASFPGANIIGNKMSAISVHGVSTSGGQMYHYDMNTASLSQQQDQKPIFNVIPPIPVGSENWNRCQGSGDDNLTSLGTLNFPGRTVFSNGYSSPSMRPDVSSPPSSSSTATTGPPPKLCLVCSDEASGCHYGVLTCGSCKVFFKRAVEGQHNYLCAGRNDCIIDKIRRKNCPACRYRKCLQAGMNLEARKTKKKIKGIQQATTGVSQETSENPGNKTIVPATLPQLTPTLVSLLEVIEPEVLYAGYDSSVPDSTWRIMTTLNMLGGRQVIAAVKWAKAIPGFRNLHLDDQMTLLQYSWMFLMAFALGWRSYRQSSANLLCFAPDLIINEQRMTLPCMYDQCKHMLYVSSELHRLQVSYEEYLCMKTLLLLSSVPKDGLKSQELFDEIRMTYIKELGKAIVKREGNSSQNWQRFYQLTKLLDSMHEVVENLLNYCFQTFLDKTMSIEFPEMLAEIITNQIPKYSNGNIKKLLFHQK

Potency, inactive:
Cc1ccc(-n2ncc3c(NCc4ccc5c(c4)OCO5)ncnc32)c(C)c1 > 20.6 µM
COCCOC(=O)c1c(C)oc2ccc(OC(=O)COc3c(F)c(F)c(F)c(F)c3F)cc12 > 20.6 µM
Cn1c(Cl)nc2c1c(=O)n(Cc1cccc(Br)c1)c(=O)n2C > 20.6 µM
Cc1sc(-n2c(C)cc(/C=N/n3cnnc3)c2C)c(C#N)c1C > 20.6 µM
C=CCOC(=O)C1=C(C)NC(SCC(=O)N(CC)CC)=C(C#N)C1c1ccccc1 (stereo unspecified) > 20.6 µM
CCOC(=O)CSc1nc(N)c2c3c(sc2n1)CCCC3 > 20.6 µM
O=C(O)CSCC(=O)Nc1ccc(S(=O)(=O)N2CCCCC2)cc1 > 20.6 µM
CC1(C)CC(=O)C(C=NCC(O)c2ccccc2)=C(O)C1 (stereo unspecified) > 20.6 µM
COC(=O)c1sc(NC(=O)c2oc3ccccc3c2C)nc1C > 20.6 µM
COc1ccc(OCC(O)Cn2c(Nc3cccc(C)c3)nc3c2c(=O)n(C)c(=O)n3C)cc1 (stereo unspecified) > 20.6 µM
Cc1ccc(Cn2ncc3c(N4CCN(c5ccc(C)cc5)CC4)ncnc32)cc1 > 20.6 µM
Nc1nnc(Cc2ccc(Cl)c(Cl)c2)s1 > 20.6 µM
COc1ccc(C(=O)N/C(N)=N/c2nc3ccccc3o2)cc1 > 20.6 µM
C=C(C)CC1N(c2cccc(OC)c2)C(=O)[C@@H]2C(C(=O)O)[C@H]3C=C[C@@]12O3 (stereo partly specified) > 20.6 µM
CN(C)C/C(Cl)=C(\Cl)c1ccccc1 > 20.6 µM
CNC(=O)c1cc2c(ccc3ccccc32)oc1=N > 20.6 µM
